# Measurements: PubChem BioAssay AID720624 (Broad Institute, 2013)
# Measured potencies and affinities stand elsewhere. Inconclusive results are not listed. Calls of active or inactive are those of the source.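 How the source made its calls: active means viability loss with half-maximal concentration at most twice the top valid dose, at 8, 24 and 48 hours; inconclusive means timepoint results disagree; inactive means inactive at all three timepoints.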
# Assay: SNB-75 astrocytoma cell viability loss, late-stage follow-up, mechanism study for HRAS target identification, CellTiter-Glo ATP luminescence, several timepoints, dry powder (AID 720624)
smiles,measurement,value
Cc1onc(C(=O)N2CCN(C(c3ccncc3)c3ccncc3)CC2)c1[N+](=O)[O-],outcome,inactive
